Laboratory results as given in PubChem BioAssay.

Key:
[1] = tested on: Human papillomavirus type 1a protein E7 (residues 44-93); test: HPV1a E7 fragment binders on microarrays, primary screen, biochemical, small-molecule microarray, residues 44-93, 635 nm fluorescence (AID 1108); settings: small-molecule microarray binding, fluorescence 635 nm; higher = more signal;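 note: E7 fragment applied at 1 µg/mL in TBST for 1 h at 4 C; score combines spot fluorescence with its signal to noise ratio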
[2] = modulators of HCV replicon luciferase signal, primary screen, HCV replication inhibitor project, Huh7 cells, luciferase reporter (AID 1109); settings: 48 h, higher = more signal;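 note: huh7 hepatoma cells harbouring a luciferase neomycin HCV replicon reporter; luciferase luminescence as measure of HCV replicon replication; test concentration not given here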
[3] = molecular target: Left-right determination factor 2 (Homo sapiens) (UniProt O00292); test: LEFTY2 binders on small-molecule microarrays, primary screen, biochemical, small-molecule microarray, 635 nm fluorescence scan (AID 1110); settings: LEFTY2 binding, higher = more signal
Sequence of Left-right determination factor 2 (Homo sapiens) (O00292 whole entry, looked up): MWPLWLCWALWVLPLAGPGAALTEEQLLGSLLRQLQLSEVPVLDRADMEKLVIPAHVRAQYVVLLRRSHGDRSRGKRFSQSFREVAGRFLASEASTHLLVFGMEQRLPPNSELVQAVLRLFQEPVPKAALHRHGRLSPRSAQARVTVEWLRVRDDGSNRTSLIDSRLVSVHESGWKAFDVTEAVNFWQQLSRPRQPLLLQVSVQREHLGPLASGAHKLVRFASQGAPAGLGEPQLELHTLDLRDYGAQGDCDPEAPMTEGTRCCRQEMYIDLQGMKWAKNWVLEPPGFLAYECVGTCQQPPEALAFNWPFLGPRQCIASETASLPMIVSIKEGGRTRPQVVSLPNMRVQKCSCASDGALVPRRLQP

[4] = molecular target: Calmodulin-1 (Homo sapiens) (UniProt P0DP23); test: CALM1 binders on microarrays, EGTA buffer, profiling panel, biochemical, small-molecule microarray, Cy5-labelled CALM1 (AID 1111); settings: Cy5-CALM1 binding fluorescence, higher = more signal;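 note: labelled calmodulin applied in Tris saline Tween buffer holding calcium plus EGTA and DTT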
[5] = molecular target: Calmodulin-1 (Homo sapiens) (UniProt P0DP23); test: calcium-bound CALM1 binders on microarrays, profiling panel, artefact control for SMM control-protein annotation, biochemical, small-molecule microarray, Cy5-labelled CALM1, plus calcium (AID 1112); settings: Cy5-CALM1 binding fluorescence, higher = more signal;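 note: score merges spot fluorescence with signal to noise from triplicate slides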
[6] = small-molecule microarray binders of probe aWnt5a, primary screen, biochemical, biotinylated probe, 635/667 nm fluorescence (AID 1113); settings: higher = more signal;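 note: score merges 667 nm fluorescence intensity with signal-to-noise per printed feature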
[7] = small-molecule microarray binders of probe aShh, primary screen, biochemical, biotinylated probe, 635/667 nm fluorescence (AID 1114); settings: higher = more signal;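 note: probe is biotin-labelled aShh protein from a stem cell growth factor screen; measures binding of labelled protein to compounds printed on the slide; score merges feature fluorescence at 667 nm with signal-to-noise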
[8] = small-molecule microarray binders of probe aNog, primary screen, biochemical, biotinylated probe, 635/667 nm fluorescence (AID 1115); settings: higher = more signal;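 note: probe is biotinylated aNog protein used at 0.15 µg/mL for 1 h at 4 C; z-score combines 667 nm fluorescence of each spot with its signal to noise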
[9] = molecular target: Torsin-1A-interacting protein 1 (Homo sapiens) (UniProt Q5JTV8); test: LAP1 binders from COS7 cell lysate, primary screen, small-molecule microarray, 635/667 nm fluorescence (AID 1116); settings: COS7-hLAP1 lysate binding, 635 nm fluorescence, higher = more signal
Sequence of Torsin-1A-interacting protein 1 (Homo sapiens) (Q5JTV8 whole entry, looked up): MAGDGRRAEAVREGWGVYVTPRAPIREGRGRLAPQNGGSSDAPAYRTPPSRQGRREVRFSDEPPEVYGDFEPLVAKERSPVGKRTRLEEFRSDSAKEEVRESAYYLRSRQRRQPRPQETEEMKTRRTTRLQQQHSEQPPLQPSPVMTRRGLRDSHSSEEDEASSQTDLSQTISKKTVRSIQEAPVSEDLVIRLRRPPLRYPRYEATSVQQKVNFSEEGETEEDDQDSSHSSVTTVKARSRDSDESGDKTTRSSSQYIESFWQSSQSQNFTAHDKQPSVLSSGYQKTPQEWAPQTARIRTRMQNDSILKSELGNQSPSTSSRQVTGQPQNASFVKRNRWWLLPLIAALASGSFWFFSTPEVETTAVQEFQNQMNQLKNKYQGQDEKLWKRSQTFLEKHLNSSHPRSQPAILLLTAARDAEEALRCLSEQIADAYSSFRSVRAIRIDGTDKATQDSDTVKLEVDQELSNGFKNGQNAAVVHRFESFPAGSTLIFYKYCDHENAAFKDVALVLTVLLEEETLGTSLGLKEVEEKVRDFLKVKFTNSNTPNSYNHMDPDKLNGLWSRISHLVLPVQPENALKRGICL

[10] = molecular target: Alpha-bungarotoxin (Bungarus multicinctus) (UniProt P60615); test: alpha-bungarotoxin binders on microarray, profiling panel, artefact control for SMM control protein annotation, biochemical, small-molecule microarray, Alexa647 label, 635/667 nm fluorescence (AID 1117); settings: alpha-BTX-A647 binding fluorescence, higher = more signal
Sequence of Alpha-bungarotoxin (Bungarus multicinctus) (P60615 whole entry, looked up): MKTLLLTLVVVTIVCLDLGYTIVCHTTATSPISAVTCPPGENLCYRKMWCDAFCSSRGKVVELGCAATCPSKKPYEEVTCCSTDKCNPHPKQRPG

Compound | composite z-score [1] | z-score [2] | composite z-score [3] | composite z-score [4] | composite z-score [5] | composite z-score [6] | composite z-score [7] | composite z-score [8] | composite z-score [9] | composite z-score [10]
COC(=O)[C@H](C)NC(=O)CCC1CC(OC(=O)NCCc2ccc(F)cc2)CC2(CCCC(COC(=O)NCC(c3ccccc3)c3ccccc3)O2)O1 (stereo not given in full) | 1.39 | -0.375 | 0.386 | 0.084 | -0.443 | -0.124 | 0.0062 | -0.152 | 0.516 | 0.853
CC(C)CON=C1C[C@@H](O)[C@@H](O)[C@@H]2[C@@H]3C(=O)N(C[C@@H]4CCCO4)C(=O)[C@@H]3CC[C@H]12 | 0.595 | 0.392 | 0.781 | 0.0832 | 0.0249 | -0.178 | -0.345 | -0.074 | 0.241 | 0.0141
O=C(NN=C1C[C@@H](O)[C@@H](O)[C@@H]2[C@@H]3C(=O)N(c4cccc(Oc5ccccc5)c4)C(=O)[C@@H]3CC[C@@H]12)OCc1ccccc1 | 0.69 | -0.983 | 0.127 | 0.131 | 0.0109 | -0.145 | -0.206 | 0.0658 | 0.184 | 0.837
COc1ccc(O[C@H]2C=C[C@@H](c3ccccc3)O[C@@H]2COC(=O)CCC(C)=NO[C@@H](C)c2cc(-c3c(C)cc(C)cc3C)no2)cc1 | -1.13 | -1.15 | -0.965 | -0.977 | -0.55 | -0.194 | 0.255 | -0.0207 | -1.16 | -0.707
O=C1NC(=O)C2C1C=CC(C(O)Cc1ccccc1)N2Nc1ccccn1 (stereo not given) | 0.555 | -0.377 | 0.185 | 0.0084 | -0.541 | 0.0328 | -0.0793 | 0.342 | 0.818 | 1.34
O=C1[C@H]2[C@H]3[C@H](O)[C@H](O)CC(=NOC[C@@H](O)COCc4ccco4)[C@H]3CC[C@H]2C(=O)N1c1cccc(Oc2ccccc2)c1 | -0.496 | 0.126 | -1.1 | -0.876 | -0.344 | -0.0792 | -0.138 | -0.0671 | 0.103 | -0.572
COC(=O)CC1OC1[C@H](C)[C@@H](OC)C(C)C (stereo not given in full) | -0.792 | -0.0397 | 0.389 | -0.723 | -1.26 | -0.1 | -0.147 | -0.487 | 0.601 | 0.93
COCCOC(=O)N1C(=O)[C@@]2(c3cc(C#Cc4ccc(OC)cc4)ccc31)[C@H](c1ccc(O)cc1)N1[C@H](c3ccccc3)[C@H](c3ccccc3)OC(=O)[C@H]1[C@@H]2C(N)=O | 1.44 | -2.02 | 0.599 | 1.06 | -0.139 | 0.0045 | 0.149 | -0.694 | 0.743 | 1.16
C[C@H]1Cc2c(-c3ccccc3)nc3c(c2CO1)CN(CCOc1ccccc1)CC3 | 1.33 | -0.56 | 0.945 | 0.491 | -0.416 | -0.0203 | 0.147 | -0.0172 | 0.0704 | 0.269
CCOC(=O)[C@H](CC(C)C)NC(=O)CCC1CC(OC(=O)NCc2cccc3ccccc23)CC2(CCCC(COC(=O)NCCN3CCOCC3)O2)O1 (stereo not given in full) | 1.26 | -0.814 | 0.444 | 0.144 | -0.854 | -0.176 | -0.0605 | -0.261 | 0.217 | 0.548
CCc1cc2c(nc1CC)CCN(CCC(C)=NOC(C)CN1CCCc3nc(C)c(C)cc31)C2 (stereo not given) | 1.13 | -2.1 | 0.482 | 0.276 | -0.544 | 0.245 | 1.38 | 0.774 | 0.849 | 1.21
O=C1[C@H]2[C@H]3[C@H](O)[C@H](O)CC(=NOCc4ccccc4)[C@@H]3CC[C@H]2C(=O)N1Cc1ccccc1 | 0.813 | 0.427 | 0.509 | 0.675 | -0.374 | -0.197 | 0.214 | 0.144 | 0.102 | 0.159
O=C1O[C@@H](c2ccccc2)[C@@H](c2ccccc2)N2[C@@H](c3ccccc3OCCO)[C@]3(C(=O)Nc4ccc(C#CCCO)cc43)[C@@H](C(=O)O)[C@H]12 | 1.42 | -1.99 | -0.28 | 1.04 | 0.734 | 0.385 | 0.633 | 1.32 | 1.17 | 2.53
COCC(=C=CC[C@@H](O)c1ccccc1OCCO)CCO | 0.692 | -0.779 | -0.0632 | 0.0775 | 0.119 | -0.206 | 0.0796 | -0.333 | 0.416 | 0.113
COCCOC(=O)N1C(=O)[C@@]2(c3cc(C#CC4(O)CCCCCC4)ccc31)[C@H](C(=O)N1CCN(c3ncccn3)CC1)[C@H]1C(=O)O[C@H](c3ccccc3)[C@H](c3ccccc3)N1[C@@H]2c1ccc(OCCO)cc1 | 1.01 | -1.38 | 0.519 | 0.942 | 0.0751 | 0.0136 | 0.637 | 0.42 | 0.889 | 1.33
COC(=O)[C@H](C)NC(=O)CCC1CC(OC(=O)NCc2ccc3c(c2)OCO3)CC2(CCCC(COC(=O)NCCOc3ccccc3)O2)O1 (stereo not given in full) | 0.966 | -0.424 | 0.581 | -0.0874 | -0.604 | -0.129 | -0.138 | -0.283 | 0.267 | 0.83
O=C1[C@H]2[C@H]3[C@H](O)[C@H](O)CC(=NO[C@@H]4O[C@H](CO)[C@@H](O)[C@H](O)[C@H]4O)[C@H]3CC[C@H]2C(=O)N1Cc1ccccc1 | 0.386 | 0.322 | 0.652 | -0.058 | -0.534 | 0.0044 | -0.209 | 0.124 | 0.135 | 0.784
CC(C)[C@@H](OCc1ccccc1)[C@H](C)C=NOC[C@@H](C)[C@H](OCc1ccccc1)C(C)C | 0.255 | -0.534 | 0.885 | 0.148 | -0.546 | -0.101 | -0.0685 | -0.132 | 0.0528 | 0.312
O=C1C[C@@H](O)[C@@H](O)[C@@H]2[C@@H]3C(=O)N(c4ccc(F)cc4F)C(=O)[C@@H]3CC[C@@H]12 | 0.461 | 0.586 | 0.585 | -0.0799 | -0.389 | 0.441 | -0.221 | -0.22 | 0.408 | -0.157
O=C1[C@H]2[C@H]3[C@H](O)[C@H](O)CC(=NO[C@@H]4O[C@H](CO)[C@@H](O)[C@H](O)[C@H]4O)[C@H]3CC[C@H]2C(=O)N1Cc1ccc2c(c1)OCO2 | 1.44 | -0.594 | -0.515 | -0.603 | -0.329 | -0.115 | -0.397 | 0.0327 | 0.441 | 1.02
C#CCCCON=C1C[C@@H](O)[C@@H](O)[C@@H]2[C@@H]3C(=O)N(CCC(=O)OCC)C(=O)[C@@H]3CC[C@@H]12 | -0.58 | -2.78 | -0.174 | -0.335 | 0.0811 | -0.0748 | 0.246 | 0.206 | -0.221 | 1.04
CCCC[C@@H](O)C1=C(C)C[C@H]2C(=O)N(Cc3ccccc3)C(=O)[C@H]2[C@H]1CO | -0.101 | 0.156 | 0.521 | -0.349 | -0.611 | -0.0478 | -0.0553 | -0.158 | 0.503 | -0.227
CC(CCC(=O)OC[C@H]1O[C@H](C#Cc2ccccc2)C=C[C@@H]1Oc1ccc(C)cc1)=NO[C@@H](C)c1cn([C@H](CO)Cc2ccccc2)nn1 | 0.507 | -1.97 | 0.381 | -0.329 | -0.385 | -0.152 | 0.108 | -0.12 | -0.0538 | 1.76
CC(CCC(=O)OC[C@H]1O[C@H](C#Cc2ccccc2)C=C[C@@H]1Oc1ccc(C)cc1)=NOC[C@@H](O)COCc1ccco1 | -0.412 | -0.635 | -5.42 | -1.49 | -1.96 | -0.426 | -0.206 | -0.732 | -1.87 | -0.818
CC(C)[C@@H](OCc1ccccc1)[C@H](C)C=NO[C@H](C)c1cn([C@H](CO)Cc2ccccc2)nn1 | 0.639 | -2.09 | 0.521 | -0.211 | -0.669 | -0.156 | -0.0709 | -0.216 | 0.113 | 0.263
